# From PubChem BioAssay AID489025 (Southern Research Specialized Biocontainment Screening …, 2010)
# In all, about 2,300 compounds went through this assay and about 790 (34%) were called active. This is one part of the list. Entries with a potency or affinity are not part of this list. Unmarked numbers belong to inactive results. No rule for the calls is given here.
# Experiment: THP-1 cell cytotoxicity, dose response, cytotoxicity control for non-replicating M. tuberculosis project (AID 489025)
# Conditions: THP-1 cell viability; series mostly up to 40 µM; viability: at the top concentration
row,SMILES,viability
1,COCCNC(=O)c1cc2cc(Cl)cc(Cl)c2oc1=O,106%
2,COC(=O)c1cc2c(ccc3ccccc32)oc1=O,77.5%
3,C=CCOc1ccc(CNCCO)cc1OCC,115%
4,O=S(=O)(c1ccc(Cl)c2ccccc12)N1CCCC1,89.1%
5,CN(C(=O)COC(=O)c1ccc([N+](=O)[O-])cc1Cl)C1CCCCC1,113%
6,N#Cc1cc(N)ccc1-n1cccc1,92.9%
7,Cc1cc(C(=O)N/N=C/c2ccc(OC(=O)c3ccccc3Br)cc2)n[nH]1,109%
8,Cc1cc2ccccc2n1CCNC(=O)C(C)(C)C,95.9%
9,CC(C)OC(=O)C(C)Oc1ccc(C(=O)NCCc2ccccc2)cc1 (stereo not given),89.1%
10,CC1CCN(C(=O)COC(=O)c2cc3ccccc3cc2O)CC1,112%
11,O=C(CC1CCCCC1)NCc1ccccc1,110%
12,CCNC(=O)COC(=O)c1ccc(-c2nc3ccccc3s2)s1,111%
13,CCSc1ncc(/C=N/Nc2ccc(Cl)cc2)n1C,80.5%
14,Cc1ccc(NC(=O)COC(=O)C2=COCCO2)c([N+](=O)[O-])c1,114%
15,Cc1c(NC(=O)c2coc(=O)c(Br)c2)c(=O)n(-c2ccccc2)n1C,117%
16,CCOC(=O)C(=O)NC12CC3CC(CC(C3)C1)C2,101%
17,O=C(COC(=O)c1ccc(Br)o1)Nc1ncc([N+](=O)[O-])s1,95.2%
18,O=C(NCCC1CCCC1)c1cccs1,93.2%
19,C/C(=N\NC(=O)c1cccs1)c1ccc2c(c1)OCO2,88.5%
20,O=C(CCS(=O)(=O)Cc1ccccc1)Nc1ncc([N+](=O)[O-])s1,87.1%
21,CCC(=O)c1ccc(OCC(=O)OCC(=O)N2CCc3ccccc3C2)cc1,114%
22,O=C(OCC(=O)N1CCc2ccccc21)c1ccc([N+](=O)[O-])cc1,123%
23,COC(=O)COc1ccc2cc(-c3ccc(OC)cc3)c(=O)oc2c1,127%

row,SMILES,viability
1,O=C(NCc1ccc(F)cc1)c1ccc(Br)o1,123%
2,O=C(Nc1ccc([N+](=O)[O-])cc1)c1ccc(Cn2cc([N+](=O)[O-])cn2)cc1,73.7%
3,Cc1cccc(NC(=O)c2n[nH]c([N+](=O)[O-])c2Br)c1C,104%
4,O=C(NCc1ccc(Cl)cc1)c1n[nH]c([N+](=O)[O-])c1Cl,116%
5,Cc1cccc(NCCC(=O)c2ccc([N+](=O)[O-])cc2)c1C,102%
6,Cc1ccc(CCC(=O)Nc2ccc(C)c(C)c2)o1,118%
7,COc1ccc(NC(=O)c2ccc(-c3ccc([N+](=O)[O-])cc3)o2)cc1OC,81.5%
8,CCC1CCc2sc(C(=O)NCC3CCCO3)cc2C1 (stereo not given),75.8%
9,CN1CCN(c2c(F)cc3c(=O)c(C(=O)O)cn4c3c2SCC4)CC1,100%
10,Cc1cc(C=C2C(=O)N(C)C(=S)N(C)C2=O)c(C)n1-c1cccnc1,77%
11,Cc1cccc(NC(=O)COC(=O)CCc2c[nH]c3ccccc23)c1C,117%
12,CC(=O)c1ccc(-c2nnc(CCC(=O)N(C)Cc3cccc4cnccc34)o2)s1,89.4%
13,CN1C(=O)CC(Sc2ccccc2C(=O)O)C1=O (stereo not given),132%
14,O=C(COC(=O)c1ccc(Cl)s1)c1ccc[nH]1,101%
15,COC(=O)[C@H](CC(C)C)NC(=O)NCCC1=CCCCC1,120%
16,CCn1nnc(NC(=O)COc2ccc(C3CCCCC3)cc2)n1,82.2%
17,CC12CN3CC(C)(CN(C1)C3c1ccc([N+](=O)[O-])o1)C2 (stereo not given),109%
18,COc1ccccc1NC(=O)C(=O)/C=C(\O)c1ccccc1,82.8%
19,COc1ccccc1CCNC(=O)c1ccc(C)o1,87.9%
20,CC1CC(C)CN(C(=O)COC(=O)c2ccc([N+](=O)[O-])o2)C1 (stereo not given),93.8%
21,CCn1nnc(NC(=O)c2ccc(-c3ccc(Cl)cc3)o2)n1,98.2%
22,COc1ccc(OCCCC(=O)Nc2ccc(N3CCOCC3)cc2)cc1,116%
23,CCOC(=O)CCNC(=O)c1ccc2nc(C3CCCCC3)oc2c1,104%

row,SMILES,viability
1,Cc1[nH][nH]c(=O)c1C(c1ccc(-c2ccc(F)cc2)o1)c1c(C)[nH][nH]c1=O,96.8%
2,CC(C)(C)OC(=O)NCCC(=O)Oc1ccc2ccc(=O)oc2c1,89.2%
3,Cc1noc(C)c1COc1ccc(C(=O)Nc2ccccn2)cc1,91.7%
4,O=C(Nc1ccccc1F)c1ccc(CSc2ccccc2)o1,89.5%
5,Cc1ccc(C)c(-c2nnc(NC(=O)C3=COCCO3)o2)c1,83%
6,Cc1cc(C)c(C(=O)COC(=O)c2ccc([N+](=O)[O-])o2)cc1C,115%
7,COCCn1c(C)cc(C(=O)COC(=O)c2ccc([N+](=O)[O-])o2)c1C,118%
8,Cc1ccc(C)c(-c2nnc(NC(=O)COc3ccccc3)o2)c1,77.5%
9,O=C1NN(c2ccccc2)C(=O)/C1=C/c1ccc(Sc2ccc(Cl)cc2)o1,79%
10,COc1ccc(-c2nnn(Cc3ccccc3)n2)cc1,103%
11,NC(=O)c1cccnc1Nc1cccc(F)c1,104%
12,COCCCC1CCN(Cc2nc(-c3ccccc3)no2)CC1,104%
13,CCCCNC(=O)COC(=O)c1cc(Br)ccc1Cl,118%
14,CC1COC(=O)C(NNc2ccc(Cl)c(Cl)c2)=N1 (stereo not given),115%
15,S=c1c2c(nc3nc[nH]n13)CCC2,102%
16,O=C(Cc1ccc(Cl)cc1)OCC(=O)c1ccc[nH]1,111%
17,Cc1cccc(OC(=O)c2sc3ncn(C)c(=O)c3c2C)c1,84.2%
18,O=C(c1ccc([N+](=O)[O-])o1)N1CCN(Cc2ccccc2)CC1,78.6%
19,O=[N+]([O-])c1ccc(CN2CCN(c3ccc(Cl)cc3)CC2)o1,108%
20,Cc1ccccc1NC(=O)c1nc[nH]c1C(=O)NCc1ccccc1,91.3%
21,Cc1cccc(CC(=O)NCC2CCCCC2)c1,110%
22,COc1ccc2c(c1)C(=C(C#N)C#N)C(=O)N2CCc1ccccc1,91.1%
23,CSc1nc2ccc(NC(=O)C3CC(=O)N(Cc4ccccc4)C3)cc2s1 (stereo not given),107%

row,SMILES,viability
1,O=C(CCC1CCCCC1)NCc1cccs1,105%
2,CCc1ccc(OCC(=O)c2c(O)c3ccccc3oc2=O)cc1,116%
3,CCCn1nnc(NC(=O)COc2ccc(CC)cc2)n1,109%
4,COc1cc(/C=N/Nc2ccc(Cl)c(C(=O)O)c2)ccc1OC(=O)c1cccs1,116%
5,COc1ccc(-c2nc(C=O)cs2)cc1,78%
6,Cc1cc(Br)ccc1OCCCCN1CCC(C)CC1,81%
7,CCOC(=O)COc1cc([N+](=O)[O-])cc2cccnc12,115%
8,CCOC(=O)COc1ccc2c3c(c(=O)oc2c1C)CCC3,112%
9,O=C(NCc1ccco1)c1nc2ccccc2s1,98.7%
10,O=Cc1c(NCc2ccco2)nc2ccccn2c1=O,90.6%
11,O=C(c1nnc(-c2ccc(Cl)cc2)o1)C1CCCC1,106%
12,CC1(c2nnc(Cc3ccccc3)o2)CC(c2ccccc2[N+](=O)[O-])=NO1 (stereo not given),96.1%
13,CCc1nnc(N/N=C/c2ccc(-c3ccc([N+](=O)[O-])cc3)o2)n1N,110%
14,CCCCCCCC(=O)N/N=C/c1ccc([N+](=O)[O-])o1,106%
15,COC(=O)c1cccc(NC(=O)COc2cccc([N+](=O)[O-])c2)c1,109%
16,O=C(CCNc1cccc(F)c1)c1cccc([N+](=O)[O-])c1,110%
17,CC1Cc2ccccc2N1C(=O)COC(=O)c1ccc(Cl)nc1 (stereo not given),84.6%
18,O=C(COC(=O)c1ccc(Br)o1)NCCCc1ccccc1,117%
19,COC(=O)CCSCc1cn2cc(Cl)ccc2n1,111%
20,CCC1CCc2sc(C(=O)NNC(=O)c3ccncc3)cc2C1 (stereo not given),90.1%
21,Cc1ccc(NCCC(=O)c2cccs2)cc1C,109%
22,COc1ccc(N=N/C(=C\O)C(=O)c2cccs2)cc1,95.2%
23,Sc1oc(-c2ccccc2)cc1C=Nc1ccccc1,87.7%

row,SMILES,viability
1,CCOC(=O)COc1ccc(C2CC(C)=NN2c2ccccc2)cc1 (stereo not given),99.1%
2,COc1ccc(C2=NOC(COC(=O)c3ccc4ccccc4n3)C2)cc1 (stereo not given),95.7%
3,CCCCOc1ccc(NC(=O)CN2CCN(Cc3ccccc3)CC2)cc1,101%
4,O=C(COC(=O)C1CC2C=CC1C2)Nc1ccccc1 (stereo not given),95.1%
5,Cc1cc(C)n2[nH]c(=O)c(N=Nc3cccc(C(F)(F)F)c3)c2n1,88.8%
6,CCOC(=O)/C=C1\Nc2ccccc2OC1=O,92.2%
7,Cn1c(SCCOc2cccc(Cl)c2)nnc1-c1ccncc1,96.3%
8,Clc1ccc(OCCCCN2CCc3ccccc3C2)cc1,92%
9,O=C(COC(=O)CCc1c[nH]c2ccccc12)Nc1cc([N+](=O)[O-])ccc1Cl,76.8%
10,O=C(CCCSc1nc2ccccc2s1)NCc1ccco1,102%
11,COc1ccc(CN=C2NN=C(c3ccc(Cl)cc3)CS2)cc1,79.2%
12,c1ccc(Cn2c(SCCN3CCOCC3)nnc2-c2cccnc2)cc1,99.7%
13,O=C(O)c1ccc(CN2C(=O)CSC2=S)cc1,102%
14,O=C(O)CCCCCN1C(=O)CSC1=S,99.2%
15,CCOc1ccc(OCC(=O)Nc2nccs2)cc1,91%
16,COc1ccc(NC(=O)Nc2ccc(O)c3ccccc23)cc1,88.4%
17,CCOc1ccc2ccccc2c1/C=N/NC(=O)c1ccncc1,125%
18,O=C(CCSc1ccc(Cl)cc1)Nc1cccnc1,85.8%
19,COc1ccc(C(=O)OCn2nnc3ccccc3c2=O)cc1,97.7%
20,Cc1ccc(C(=O)N/N=C/c2cccc3ccccc23)cn1,82.5%
21,CCOC(=O)C1CCN(CCCSc2ccc(Cl)cc2)CC1,109%
22,O=C(CCc1ccccc1)NC1C2CC3CC(C2)CC1C3 (stereo not given),75.9%
23,C/C(=N/NC(=O)c1cccc(C)c1)c1c(O)cc(C)oc1=O,93%

row,SMILES,viability
1,C/C(=N\NC(=O)c1ccncc1)c1cc2ccccc2oc1=O,132%
2,C/C(=N\NC(=O)c1cccc(Cl)c1)C1C(=O)c2ccccc2C1=O,73.1%
3,Cc1ccccc1C(=O)NN1CC(C(=O)OCc2ccc(Cl)c(Cl)c2)CC1=O (stereo not given),107%
4,CSc1ccccc1C(=O)NCc1ccc(S(N)(=O)=O)cc1,119%
5,O=C(COc1ccc(Cl)cc1)OCC(=O)N1CCCc2ccccc21,103%
6,O=C(Nc1cccnc1)c1cc(Cl)ccc1Cl,113%
7,CNC(=O)c1[nH]cnc1C(=O)Nc1ccc(Cl)cc1,113%
8,CN1/C(=C\C(=O)COC(=O)C2COc3ccccc3O2)C(C)(C)c2ccccc21 (stereo not given),89%
9,CN1/C(=C\C(=O)COC(=O)c2ccc([N+](=O)[O-])o2)C(C)(C)c2ccccc21,112%
10,O=C(Oc1cccnc1)c1ccc(Cl)c(Cl)c1,103%
11,O=C(OCC(=O)C12CC3CC(CC(C3)C1)C2)c1ccccn1,102%
12,O=C(OCc1ccc(Cl)c(Cl)c1)c1ccccn1,103%
13,NNC(=O)CNC(=O)C12CC3CC(CC(C3)C1)C2,96.7%
14,O=C(NCc1ccc(F)cc1)c1cnccn1,92.3%
15,CC(C)c1ccc(OCC(=O)NNC(=O)c2cnccn2)cc1,122%
16,Nc1c(C(=O)NC2CCCCC2)nsc1C(=O)OCC(=O)NC1CCCCC1,77.8%
17,COC(=O)COc1ccc(S(=O)(=O)NCc2ccc3c(c2)OCO3)cc1,125%
18,COC(=O)CCCC(=O)N1CCCC(C(=O)c2ccc(-c3ccccc3)cc2)C1 (stereo not given),111%
19,N#Cc1ccc(CSc2nnc(-c3cccnc3)o2)cc1,95.3%
20,O=C(COC(=O)CCC(=O)c1ccc(F)cc1)Nc1ccccc1,116%
